From PubChem BioAssay
The source made the active and inactive calls.

The compounds below were run against Homeobox protein Hox-A13 (Mus musculus) (UniProt Q62424) (assay: inhibitors of HoxA13-DNA binding, primary screen, biochemical, fluorescence polarization, labeled oligonucleotide (AID 1185)). Conditions: 15 min, higher = more signal, called active from +8 up or from −8 down.
Chain of Homeobox protein Hox-A13 (Mus musculus) (Q62424 whole entry, looked up): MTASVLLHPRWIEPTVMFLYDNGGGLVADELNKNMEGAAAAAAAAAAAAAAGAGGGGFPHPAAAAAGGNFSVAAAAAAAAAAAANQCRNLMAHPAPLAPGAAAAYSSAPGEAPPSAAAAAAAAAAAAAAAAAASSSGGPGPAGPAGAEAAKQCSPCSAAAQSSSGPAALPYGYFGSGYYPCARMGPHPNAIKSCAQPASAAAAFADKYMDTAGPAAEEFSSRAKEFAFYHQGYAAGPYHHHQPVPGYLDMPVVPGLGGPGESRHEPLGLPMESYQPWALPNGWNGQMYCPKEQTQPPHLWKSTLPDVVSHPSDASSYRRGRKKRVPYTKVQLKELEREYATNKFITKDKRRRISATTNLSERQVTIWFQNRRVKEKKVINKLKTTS

z-score, inactive:
O=C(O)[C@@H]1[C@@H]2C(=O)N(c3ccccc3)C(=O)[C@@H]2C[C@@H]1Sc1ccccc1 -2.65, CCOC(=O)C1=CC[C@@H](c2ccccc2F)N(S(=O)(=O)c2ccc(C)cc2)[C@H]1c1ccccc1 1.41, C=CCN1Cc2ccccc2[C@@H]2OC(c3ccc(OCCCO)cc3)=N[C@]2(CC=C)C1=O -1.62, O=C(NCCN1CCOCC1)[C@@H]1c2ccccc2C(=O)N(C2Cc3ccccc3C2)[C@H]1c1ccc(CO)cc1 -3.28, C=CCC(OC(C)=O)[C@@H]1[C@@H](N(Cc2cccc3ccccc23)C(=O)Cc2ccc(OC)cc2)c2cc(OCCCO)ccc2N1C(=O)c1ccc(-c2ccccc2)cc1 (stereo partly specified) -1.94, CC(C)[Si](C#CCCCC#N)(O[C@H](c1ccccc1)c1cn(Cc2ccccc2)nn1)C(C)C -1.61, NCCCCCCNC(=O)[C@@H]1C[C@@H]2C(=O)N[C@@H](CCCCN)C(=O)N2[C@@H]1c1ccc(O)cc1 -1.72, CCN(CC)c1ccc(N2CC=CC34O[C@@H]5/C=C\CCCOC(=O)C5[C@H]3C(=O)N(C(C)CO)[C@@H]4C2=O)cc1 (stereo partly specified) -5.97, CC(C)N1C(=O)C[C@@](C(=O)O)(c2ccc([N+](=O)[O-])cc2)[C@H]1c1ccc(CO)cc1 -2.9, CN(C)C(=O)[C@@]1(Cc2ccccc2)N=C(c2ccc(OCCCO)cc2)O[C@H]1c1ccccc1 -6.14, Cc1ccc(S[C@]2(C(=O)NC(C)C)CC(=O)N(Cc3cc(C(F)(F)F)cc(C(F)(F)F)c3)[C@@H]2c2ccc(CO)cc2)cc1 -2.62, COCC(=C=CC[C@H](O)c1ccc(CO)o1)CCO -3.75, CCCCCN1CC=CC23O[C@@H]4/C=C\CCCOC(=O)C4[C@H]2C(=O)N(C(C)CO)[C@@H]3C1=O (stereo partly specified) -3.74, COc1ccc([Si](C)(C)[C@@H]2[C@@H](CCO)O[C@]3(C(=O)N(Cc4cccc(NC(=O)[C@H](C)O)c4)c4ccccc43)[C@H]2C)cc1 -5.95, Cc1ccc(S[C@]2(C(=O)NCc3ccccc3)CC(=O)N(C3CCCCC3)[C@@H]2c2ccc(CO)cc2I)cc1 -2.37, CC(C)c1ccc(NN2C(C(O)c3ccc(F)cc3)C=CC3C(=O)N(c4ccccc4)C(=O)C32)cc1 (stereo unspecified) -1.93, COC(=O)[C@@]1(Cc2ccccc2)[C@H]2c3cc(C(=O)N4CCCC4)n(CCc4ccccn4)c3C[C@H]2CN1C(=O)c1ccccc1 -5.78, CCCN1C(=O)[C@]2(Cc3ccccc31)N=C(c1ccc(OCCCO)cc1)O[C@@H]2c1ccccc1 -6.66, O=C1[C@H]2C=C(I)[C@H](C[C@@H]2OCCOCCO)[C@@]12CO2 0.122, CCCCCCc1nc(Cc2cc(OC)c(OC)c(OC)c2)cc2c1[Si](C(C)C)(C(C)C)OC2 -3.54, COC(=O)C(CC#Cc1ccc2c(c1)[C@]1(C(=O)N2)[C@H](c2ccc(O)cc2)N2[C@H](c3ccccc3)[C@H](c3ccccc3)OC(=O)[C@H]2[C@@H]1C(=O)NC[C@H](O)c1ccccc1)C(=O)OC -3, COCCOC(=O)N1C(=O)[C@@]2(c3cc(C#CC4=CCCCC4)ccc31)[C@H](c1ccccc1OCCO)N1[C@H](c3ccccc3)[C@H](c3ccccc3)OC(=O)[C@H]1[C@@H]2C(=O)N1CCN(c2ncccn2)CC1 1.02, O[C@@H](Cc1ccccc1)[C@@H](/C=C/C1CC1)N(CC#Cc1ccccc1)Cc1ccccc1Br -0.167, COc1cc2c(cc1O)C=[N+](Cc1sc3ccccc3c1Cl)CC2 -5.22, COc1ccc(C#Cc2ccc3c(c2)[C@]2(C(=O)N3)[C@H](C(=O)O)[C@H]3C(=O)O[C@H](c4ccccc4)[C@H](c4ccccc4)N3[C@@H]2c2ccc(O)cc2)cc1 -6.25, Cn1cccc1C(O)C1C=CC2C(=O)N(c3ccccc3)C(=O)C2N1Nc1ccccc1 (stereo unspecified) -4.04, Cc1ccc(F)cc1S(=O)(=O)N[C@@H]1CCN(Cc2ccc(Br)cc2)C1 -5.43, CC1CC/C=C\[C@H]2OC34C=CCN(Cc5ccccc5)C(=O)[C@H]3N(C(CO)C(C)C)C(=O)[C@@H]4C2C(=O)O1 (stereo partly specified) -5.14, CCOC(=O)C1=C[C@@H](C(C)C)N(S(=O)(=O)c2ccc(C)cc2)[C@H]1c1ccc(C(F)(F)F)cc1 -0.498, COCCCNC(=O)[C@@]1(Sc2ccc(C)cc2)CC(=O)N(C2Cc3ccccc3C2)[C@@H]1c1ccc(CO)cc1 -3.56, C[N+](C)(C)CCCC[C@@H]1NC(=O)[C@@H]2C[C@H](C(=O)NCCCCCCN)[C@H](c3cccc(OCCO)c3)N2C1=O -3.34, C=CCC(OC(C)=O)[C@@H]1[C@@H](N(Cc2ccc(-c3ccccc3)cc2)C(=O)c2ccc(-c3ccccc3)cc2)c2cc(OCCCO)ccc2N1C(=O)c1ccc2ccccc2c1 (stereo partly specified) -0.68, CC1CC/C=C\[C@H]2OC34C=CCN(C(C)C)C(=O)[C@H]3N(CCO)C(=O)[C@@H]4C2C(=O)O1 (stereo partly specified) -2.91, CCCNC(=O)[C@@H]1c2ccccc2C(=O)N(Cc2ccc(OC(F)(F)F)cc2)[C@H]1c1ccc(CO)cc1 -3, CC(C)NC(=O)[C@@]1(C)c2ccccc2C(=O)N(Cc2ccc(OC(F)(F)F)cc2)[C@H]1c1ccc(CO)cc1 -3.07, COc1ccc(CCNC(=O)[C@@]2(Cc3ccccc3I)c3ccccc3C(=O)N(C3CCCCC3)[C@H]2c2ccc(CO)cc2)cc1 -2.56
